Screening results as filed in PubChem BioAssay.
Hits are enriched below; roughly 27% of the tested compounds scored in any of these assays.
CYP2C9 inhib – human CYP2C9 inhibition. P11712. CYP2C9 Supersomes, luciferin-H conversion, luminescence. inhibition, % at 5 µM. 96,000 compounds, 20% hits. AID 777;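 active means blocking of liver enzyme CYP2C9 beyond about 50% at 5 µM, limit read from the data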
CYP2C19 inh – blocks human cytochrome P450 2C19; inhibition, % at 5 µM; 96,000 compounds, 21% hits; AID 778; CYP2C19 Supersomes, luciferin-H EGE luminescence, 30 min;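 active means CYP2C19 inhibition above a set limit at 5 µM in the primary screen, cut at about 50% in these data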
Cav3 T inh – blocks human Cav3.2 T-type calcium channel | B-score at 10 µM | O95180 | 100,000 compounds, 4% hits | Cav3.2-expressing cells, Fluo-4 calcium fluorescence FDSS; hits give low values | AID 449739;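 active means single-dose well whose peak fluorescence ratio is a statistical outlier from its plate by either plate-standardised score or position-corrected B-score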
CYP2C9 activ – increases human cytochrome P450 2C9 activity. AID 1024. 96,000 compounds, 1.4% hits. activation factor at 5 µM. P11712. recombinant CYP2C9, luciferin-H conversion, luminescence; hits give high values; factor 1 = untreated enzyme, 0 = blocked;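 active means activation factor of 2 or more for CYP2C9 at a 5 µM dose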
CYP2C19 activ – activators of human cytochrome P450 2C19. recombinant CYP2C19, luciferin-H EGE luminescence; hits give high values; 0 = fully inhibited enzyme, 1 = untreated enzyme. activation factor at 5 µM. 96,000 tested, under 10 active;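 active means activation factor of at least 2 at 5 µM in the primary screen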
Of the large screens only hits and unclear results are named; the others gave an inactive call.

COc1cc(NC(C)C(=O)N2CC(C)OC(C)C2)cc(OC)c1 (centres undefined)	none
O=C(NC1CCCC1)C(c1cccs1)N(C(=O)c1ccco1)c1ccc2c(c1)OCCO2 (centres undefined)	CYP2C9 inhib 77.7, CYP2C19 inh 80.4
Nc1nc(CSc2nc3ccccc3[nH]2)nc(N2CCOCC2)n1	none
C=CCSc1nnc(-c2nnc(SCC=C)n2-c2ccccc2)n1-c1ccccc1	none
CC(c1nnnn1C1CCCCC1)N(Cc1ccccc1)Cc1cccnc1 (centres undefined)	none (no result: CYP2C9 inhib, CYP2C19 inh, CYP2C9 activ, CYP2C19 activ)
Cc1cccc2cc(CN(CC3CCCO3)C(=O)c3ccncc3)c(=O)[nH]c12 (centres undefined)	CYP2C9 inhib 83, CYP2C19 inh 89
N#Cc1c(N2CCOCC2)nc(N2CCCCC2)c2c1CCN(C1CCCCC1)C2	none
Cc1nn(C(=O)c2ccco2)c(C)c1Sc1ccccc1	none
Cc1ccc(-c2nnc(SCC(=O)N3CCCC3)o2)cc1	none
CCOC(=O)c1c(C)nc2c(C#N)cnn2c1C	CYP2C19 inh 63
Cc1ccccc1N(C(=O)c1cccs1)c1nc2ccccc2s1	CYP2C9 inhib 87.7 (no result: Cav3 T inh)
CS(=O)(=O)N(CC(=O)NCc1ccc(Cl)cc1)C1CCCCC1	none (no result: CYP2C9 inhib, CYP2C19 inh, CYP2C9 activ, CYP2C19 activ)
O=C(Nc1ccccc1)N1CCn2c1nc1ccccc12	CYP2C9 inhib 65.6
CC(C)C1=C2CCCCC2NC(=O)N1 (centres undefined)	none
